MEKK3 PB1 HTS: raises or lowers MEK5 binding to the human MEKK3 PB1 domain; Q99759; bead-based flow cytometry, Alexa488-MEK5 binding to MEKK3; actives lie on both sides; 0 = blocked by unlabeled MEK5, 100 = vehicle; binding response (% of control), % at 10 µM; actives 1.4% (n = 290,000);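 active = binding response more than 3 SD above or below the average of its plate-row segment, actives on both sides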;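 also: Alexa488 bead fluorescence after subtracting the streptavidin-only scavenger bead signal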
MEKK2mut PB1 HTS: signal of MEK5 binding to mutant human MEKK2 PB1 domain; percent response, % at 10 µM; AID 1530; actives 0.35% (n = 290,000); bead flow cytometry, Alexa488-MEK5 binding to MEKK2 mutant; in the data active = percent response above about 24%, passing the limit was not always enough
dFosB act: enhances mouse delta FosB homodimer DNA binding | purified delta FosB, TAMRA-CDK5 oligo fluorescence polarization; percent of positive-control signal above neutral wells | activation, % at 25 µM | actives 0.99% (n = 340,000) | AID 493131;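 active = mean activation above about 17%, with every replicate also reaching it, limit read from the data, passing the limit was not always enough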
Target sequence (P13346 whole entry, looked up): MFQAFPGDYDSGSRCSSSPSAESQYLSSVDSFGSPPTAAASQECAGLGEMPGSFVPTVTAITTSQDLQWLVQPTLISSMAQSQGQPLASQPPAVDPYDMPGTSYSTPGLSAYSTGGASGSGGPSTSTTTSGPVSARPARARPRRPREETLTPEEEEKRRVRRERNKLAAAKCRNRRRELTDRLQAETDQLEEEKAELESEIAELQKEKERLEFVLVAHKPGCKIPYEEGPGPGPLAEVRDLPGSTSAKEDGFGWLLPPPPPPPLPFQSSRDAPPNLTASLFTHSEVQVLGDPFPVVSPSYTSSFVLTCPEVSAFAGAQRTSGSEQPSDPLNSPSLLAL
FID counter: displaces DNA intercalator in HCV helicase counter-screen | inhibition, % at 7.9 µM | actives 0.17% (n = 290,000) | AID 1845 | DNA fluorescent intercalator displacement, fluorescence; in the data active = inhibition above about 37%;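 also: 0% = vehicle and 100% = reference compound; higher means more ethidium bromide displaced from hairpin DNA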
MEKK2wt PB1 HTS: raises or lowers MEK5 binding to wildtype human MEKK2 PB1 domain; Q9Y2U5; bead flow cytometry, Alexa488-MEK5 binding to MEKK2 WT; actives lie on both sides; binding response (% of control), % at 10 µM; actives 1.1% (n = 290,000); AID 1531; in the data active = binding response below about 67% or above about 130%
An asterisk follows results filed as active; u = inconclusive; x = no result shown. The list is not random: actives were taken first. Their share in the collection is about 2.9%.

SMILES	MEKK3 PB1 HTS	MEKK2mut PB1 HTS	dFosB act	FID counter	MEKK2wt PB1 HTS
CN1CCN(c2ccc(NC(=O)CSc3nnnn3-c3ccccc3Cl)cc2)CC1	100	1	-5	37*	108
Cc1ccc2nc(-c3ccc(NC(=O)c4ccco4)cc3)[nH]c2c1	77	-13	43*	13	86
O=C(CCN1C(=O)/C(=C\c2ccccc2)SC1=S)NNC(=O)c1ccccc1O	97	-2	20*	-7	97
COc1ccc(C)cc1N(C(=O)c1ccco1)C(C(=O)NC1CCCC1)c1ccc(N2CCOCC2)cc1 (stereo unspecified)	102	1	-12	-50	99
Cc1c(C)n(C)c2ccc(C(=O)NCCCN3CCCCC3C)cc12 (stereo unspecified)	108	35*	-7	9	178*
Cc1csc2nc(SCC(=O)Nc3ccccc3F)[nH]c(=O)c12	103	-1	24*	-22	107
COC(=O)c1cc(Br)ccc1NC(=O)CCNC(=O)c1ccco1	104	0	-7	-23	100
CCOc1ccc(S(=O)(=O)N2CCCCC2)cc1NC(=O)CC1OC(=O)c2ccccc21 (stereo unspecified)	x	x	3	x	x
CC(C)CCN1CCC(N)=NC1=O	122	534*	-3	0	422*
O=C(c1ccc(Cn2c(=S)[nH]c3cc4c(cc3c2=O)OCO4)cc1)N1CCN(c2ncccn2)CC1	101	-10	x	0	83
Cc1ccc(C)c(SCC(=O)NC(=O)NC2CCCC2)c1	x	x	-6	x	x
COc1cc(NC(=S)NC(=O)C(C)C)ccc1NC(=O)c1cc2ccccc2o1	101	3	1	-6	100
NS(=O)(=O)c1ccc(CCNC(=O)COc2ccc3c4c(c(=O)oc3c2)CCC4)cc1	103	2	-10	88*	101
COC(=O)c1c(NC(=O)Cc2cccs2)sc2c1CCC(C)C2 (stereo unspecified)	104	1	-5	0	97
O=C(C=P(c1ccccc1)(c1ccccc1)c1ccccc1)c1ccccc1-c1ccccc1C(=O)C=P(c1ccccc1)(c1ccccc1)c1ccccc1	x	x	36*	x	x
Cc1cccc2cc3c(N)c(C(=O)N4CCc5ccccc54)sc3nc12	122	23	-4	-6	30*
CC(Sc1ccc([N+](=O)[O-])cn1)C(=O)Nc1nccs1 (stereo unspecified)	103	17	2	-2	157*
O=C(Nc1nc(-c2ccccc2)ns1)c1ccncc1	100	5	7	-2	105
O=C(CNC(=O)c1ccc2c(c1)OCO2)N/N=C/c1cc(Br)ccc1O	104	2	62*	-6	105
COc1ccc(NC(=O)CSc2nc3c(sc4ccccc43)c(=O)n2CCCN2CCCC2)cc1	105	39*	u	33	176*
CCOc1ccc(N(CC(=O)NCCc2ccccc2)C(=O)CCC(=O)Nc2cc(C)ccn2)cc1	102	-1	-10	-43	100
Cc1ccccc1CN1CCNC(=O)C1CC(=O)NCCN1CCCCC1=O (stereo unspecified)	103	6	3	-12	110
CCOc1ccc(/C=C/C2=Cc3c(sc(NC(=O)CSc4n[nH]c(N)n4)c3C#N)C(C)(C)C2)cc1	89	-8	6	-23	31*
COc1ccc2[nH]c(=O)c(CN(Cc3cccs3)C(=S)Nc3ccccc3)cc2c1	100	-1	x	-1	-1.0*
Cc1ccccc1-c1cc(C(=O)NCc2ccc3c(c2)OCO3)nn1CC1CC(c2cccc([N+](=O)[O-])c2)=NO1 (stereo unspecified)	x	x	2	x	x
N#C/C(=C/c1cn(-c2ccccc2)nc1-c1cccc(OCc2ccccc2)c1)C(=O)NCCCn1ccnc1	90	2	31*	1	126
CCOc1ccccc1CN1CCCC(C(=O)Nc2cccc(-n3cccn3)c2)C1 (stereo unspecified)	101	12	-16	39*	115
COc1cc2nc(Nc3ccc(F)cc3)nc(N)c2cc1OC	105	22	21*	20	133
Cc1ccc(OCC(=O)NC(=S)Nc2cccc(NC(=O)c3ccccc3)c2)cc1	94	-2	4	-6	93
CC(=NCCN1CCNCC1)C1=C(O)CC(C)(C)CC1=O	110	6	-5	-7	109

Assay outcomes (PubChem)
